Among all 310,000 compounds or so, about 14,000 (4.5%) showed an effect of 50% or more. Effects have a minus sign here. The sample holds strong results, similar compounds and a random draw of the others, so the mix is not that of the screen.
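Also: peak tail current of the secondary pulse compared with the same well before compound.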

This experiment deals with human ether-à-go-go-related gene (hERG) potassium channel (human, UniProt Q12809). Kind of experiment: primary screen, population patch clamp on CHO cells stably expressing hERG; higher = less effect of the substance.
human ether-à-go-go-related gene (hERG) potassium channel, sequence (Q12809 whole entry, looked up): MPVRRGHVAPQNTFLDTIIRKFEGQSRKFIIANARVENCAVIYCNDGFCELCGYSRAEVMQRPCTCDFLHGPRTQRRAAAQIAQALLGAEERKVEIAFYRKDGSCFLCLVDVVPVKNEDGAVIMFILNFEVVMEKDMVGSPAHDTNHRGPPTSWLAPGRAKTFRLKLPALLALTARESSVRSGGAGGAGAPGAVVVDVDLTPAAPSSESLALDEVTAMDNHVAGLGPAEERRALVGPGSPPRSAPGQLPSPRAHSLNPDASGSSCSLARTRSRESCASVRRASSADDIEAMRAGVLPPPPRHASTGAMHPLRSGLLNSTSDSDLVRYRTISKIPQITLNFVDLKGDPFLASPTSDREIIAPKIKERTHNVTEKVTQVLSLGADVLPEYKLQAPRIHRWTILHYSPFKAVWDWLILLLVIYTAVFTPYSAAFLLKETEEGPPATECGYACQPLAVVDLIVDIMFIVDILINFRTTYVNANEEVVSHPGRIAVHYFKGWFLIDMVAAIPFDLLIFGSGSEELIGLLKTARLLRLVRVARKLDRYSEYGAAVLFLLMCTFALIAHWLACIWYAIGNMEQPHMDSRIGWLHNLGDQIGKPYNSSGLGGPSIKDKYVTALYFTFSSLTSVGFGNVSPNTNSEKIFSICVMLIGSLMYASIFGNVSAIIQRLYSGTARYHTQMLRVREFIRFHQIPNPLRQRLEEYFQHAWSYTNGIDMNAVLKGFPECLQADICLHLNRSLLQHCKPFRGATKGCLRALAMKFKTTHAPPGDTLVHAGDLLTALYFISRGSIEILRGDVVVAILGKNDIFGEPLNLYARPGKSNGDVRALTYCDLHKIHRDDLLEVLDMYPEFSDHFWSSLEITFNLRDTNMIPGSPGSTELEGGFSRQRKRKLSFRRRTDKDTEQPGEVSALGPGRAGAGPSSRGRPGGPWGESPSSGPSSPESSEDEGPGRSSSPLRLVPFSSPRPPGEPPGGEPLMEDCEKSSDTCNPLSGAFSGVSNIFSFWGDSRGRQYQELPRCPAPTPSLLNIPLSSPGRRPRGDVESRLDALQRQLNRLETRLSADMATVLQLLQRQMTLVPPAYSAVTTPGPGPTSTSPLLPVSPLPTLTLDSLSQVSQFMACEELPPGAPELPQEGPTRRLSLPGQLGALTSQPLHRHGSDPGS
With `CNC(=O)c1cc(-c2ccc(Cl)cc2)n(-c2ccccc2)n1`, the “hERG current change (%, negative = inhibition) at 10uM” value was 4.41%.

`COC(=O)c1ccc(Cn2nnc3c(=O)[nH]c(C4CCN(S(=O)(=O)c5ccc(F)cc5)CC4)nc32)cc1`: the “hERG current change (%, negative = inhibition) at 10uM” value is reported as -70.3%.

Regarding `COC(=O)c1sccc1NC(=O)c1cc(-c2ccc(C)cc2C)nc2ccccc12`, the “hERG current change (%, negative = inhibition) at 10uM” value is given as 6.94%.

Consider `COCCN=c1scc(-c2ccc3c(c2)NC(=O)CO3)n1/N=C(\C)c1ccc(O)cc1`, for which the “hERG current change (%, negative = inhibition) at 10uM” value was determined as -8.23%.

`CC1=C(C)C(=O)N(C(C)CCc2ccccc2)C1=O` (centres unmarked): the “hERG current change (%, negative = inhibition) at 10uM” value was 4.9%.

As for `Cc1cc(C)c(S(=O)(=O)N2CCN(C(=O)C3COc4ccccc4O3)CC2)c(C)c1` (centres unmarked), the “hERG current change (%, negative = inhibition) at 10uM” value is on record as -17%.

As for `CCCCNC(=O)c1ccccc1Cl`, the “hERG current change (%, negative = inhibition) at 10uM” value was determined as 21.5%.

Regarding `Cc1ccc(-c2nnc(CSc3nnc(COc4ccccc4)n3-c3ccc(C)cc3)o2)cc1`, the “hERG current change (%, negative = inhibition) at 10uM” value is on record as -7.47%.

For the compound `Cc1cccc(NC(=O)NCCN2CCN(c3ccccc3)CC2)c1C`, the “hERG current change (%, negative = inhibition) at 10uM” value is reported as -9.69%.

On to `COC(=O)C1=C(c2ccc(F)cc2OCc2ccccc2)C[C@@H]2CC[C@H]1N2C(=O)NC(C)C`, for which the “hERG current change (%, negative = inhibition) at 10uM” value is -35.3%.

As for `CC1CCc2c(sc(NC(=O)CCC(=O)O)c2C(=O)NC2CC2)C1` (centres unmarked), the “hERG current change (%, negative = inhibition) at 10uM” value came out at 18.1%.

In the case of `Cc1ccc(OCC(O)CN2CCN(c3ccccc3)CC2)cc1` (centres unmarked), the “hERG current change (%, negative = inhibition) at 10uM” value was -38.6%.

`CC1CCN(c2nc3c(c(=O)n(C)c(=O)n3C)n2Cc2ccccc2)CC1`: the “hERG current change (%, negative = inhibition) at 10uM” value is recorded as -50%.

In the case of `CCCCCn1c(SCC2CCCO2)nc2cc(C(=O)N3CCC(C(N)=O)CC3)ccc2c1=O` (centres unmarked), the “hERG current change (%, negative = inhibition) at 10uM” value is recorded as -64.7%.

Consider `Cn1cc(Cl)c(-c2nc3ccccc3[nH]2)n1`, for which the “hERG current change (%, negative = inhibition) at 10uM” value was -1.45%.

Turning to `COc1ccccc1NC(=S)N(CCN1CCCCCC1)Cc1cccs1`, the “hERG current change (%, negative = inhibition) at 10uM” value is on record as -55.3%.

With `Cc1nnc(SCC(=O)N/N=C/c2ccc(-c3ccc(C)c(Cl)c3)o2)s1`, the “hERG current change (%, negative = inhibition) at 10uM” value is -1.51%.

In the case of `O=C(COc1ccc(Cl)cc1)N1CCN(C(=O)c2cccs2)CC1`, the “hERG current change (%, negative = inhibition) at 10uM” value is -74.5%.

Turning to `COCCN=c1scc(-c2cccs2)n1/N=C/c1ccc(O)c(O)c1O`, the “hERG current change (%, negative = inhibition) at 10uM” value is 6.24%.

Regarding `CC1(C)Cc2cccc(OCC(=O)N3CCN(c4ccc([N+](=O)[O-])cc4)CC3)c2O1`, the “hERG current change (%, negative = inhibition) at 10uM” value is -70.3%.

Regarding `Cc1ccc(OCC(=O)N/N=C\c2ccco2)c(C)c1`, the “hERG current change (%, negative = inhibition) at 10uM” value is reported as -38%.

With `N#CCCN(C(=O)COC(=O)COc1ccccc1Cc1ccccc1)c1ccccc1`, the “hERG current change (%, negative = inhibition) at 10uM” value is given as 15%.

With `C[C@H](NC(=O)[C@@H]1CSC2c3ccccc3C(=O)N21)C(=O)NC1CCCC1` (some centres unmarked), the “hERG current change (%, negative = inhibition) at 10uM” value is 10.5%.

As to `CN1CC(=O)N=C1N.Cl`, the “hERG current change (%, negative = inhibition) at 10uM” value was -50.1%.

Turning to `COc1ccc(Nc2nc(N3CCCCC3)nc3ccccc23)c(OC)c1`, the “hERG current change (%, negative = inhibition) at 10uM” value is reported as -62.9%.

`COc1ccc(Br)cc1CN(C)CC(=O)NCCc1ccccc1.O=C(O)C(=O)O`: the “hERG current change (%, negative = inhibition) at 10uM” value is -14.7%.

As for `O=C(O)COc1ccccc1/C=N/NC(=O)CN1CCN(Cc2ccccc2Cl)CC1`, the “hERG current change (%, negative = inhibition) at 10uM” value was -0.129%.

For `O=C(COC(=O)C1CCN(S(=O)(=O)c2cccs2)CC1)NCc1ccc(F)cc1`, the “hERG current change (%, negative = inhibition) at 10uM” value is -49.7%.

Consider `CCCCOc1ccc(CN(CCO)CCO)cc1[N+](=O)[O-].Cl`, for which the “hERG current change (%, negative = inhibition) at 10uM” value is given as -22%.

For `Cc1ccc(Nc2nnc(SCC(=O)Nc3ccccc3[N+](=O)[O-])s2)cc1`, the “hERG current change (%, negative = inhibition) at 10uM” value is 7.88%.

On to `Cn1c(Sc2ccc(C(F)(F)F)cc2[N+](=O)[O-])nnc1-c1ccccc1`, for which the “hERG current change (%, negative = inhibition) at 10uM” value is given as -62.8%.

As to `O=C(Cn1ncc(N2CCCC2)c(Br)c1=O)c1ccc(Cl)cc1`, the “hERG current change (%, negative = inhibition) at 10uM” value is -23.1%.

For the compound `Cc1ccc(NS(=O)(=O)c2ccc(C(=O)NCc3cccnc3)cc2)cc1`, the “hERG current change (%, negative = inhibition) at 10uM” value was determined as -4.14%.

In the case of `CCOC(=O)N1CCN(C(=O)/C(=C/c2cccs2)NC(=O)c2ccc(OC)c(OC)c2)CC1`, the “hERG current change (%, negative = inhibition) at 10uM” value is -71.2%.

`O=C(CN1CCN(c2ccc([N+](=O)[O-])cc2Cl)CC1)N1CCOCC1`: the “hERG current change (%, negative = inhibition) at 10uM” value is reported as -45.2%.

As for `O=C1N=C(N2CCCC2)S/C1=C\C=C\c1ccccc1`, the “hERG current change (%, negative = inhibition) at 10uM” value is -32.4%.

On to `COc1ccc(CCC(=O)NCCS(=O)(=O)N2CCN(c3ccccc3OC)CC2)cc1`, for which the “hERG current change (%, negative = inhibition) at 10uM” value stood at -8.87%.

For the compound `c1ccc(Cn2cc(CN3CCCO3)c(-c3ccc4c(c3)OCO4)n2)cc1`, the “hERG current change (%, negative = inhibition) at 10uM” value is 15.9%.

As for `N#Cc1c(Nc2cccc(F)c2)sc2c(O)cc(=O)[nH]c12`, the “hERG current change (%, negative = inhibition) at 10uM” value was 27.3%.

`CC(NCc1ccc(OCc2ccc(Cl)cc2)cc1)C(O)c1ccccc1.Cl` (centres unmarked): the “hERG current change (%, negative = inhibition) at 10uM” value is -62.5%.

Turning to `Cc1cccc(Nc2nc(NCc3ccco3)nc(N)c2[N+](=O)[O-])c1`, the “hERG current change (%, negative = inhibition) at 10uM” value is 10.6%.

In the case of `Cc1[nH]n2c(=O)cc(C(C)C)nc2c1-c1ccccc1`, the “hERG current change (%, negative = inhibition) at 10uM” value is reported as -12.1%.

In the case of `O=C(NCc1ccco1)c1ccc(COCC(F)(F)C(F)F)cc1`, the “hERG current change (%, negative = inhibition) at 10uM” value turned out to be -13.6%.

`CC1CCN(CCn2c(=S)[nH]c3ccccc3c2=O)CC1`: the “hERG current change (%, negative = inhibition) at 10uM” value is listed as -32.6%.

For the compound `O=C(Nc1cccc(-c2csc(Nc3cccc(C(F)(F)F)c3)n2)c1)c1cc([N+](=O)[O-])cc(C(F)(F)F)c1`, the “hERG current change (%, negative = inhibition) at 10uM” value is listed as 5.05%.

Regarding `Br.CC(C)(C)C(=O)Cn1c(=N)n(Cc2ccccc2)c2ccccc21`, the “hERG current change (%, negative = inhibition) at 10uM” value was -48.2%.

Regarding `CC1=NN(C(=O)c2ccc(Cn3nc(C)c([N+](=O)[O-])c3C)o2)C(O)(C(F)(F)F)C1` (centres unmarked), the “hERG current change (%, negative = inhibition) at 10uM” value is recorded as -52.8%.

Consider `NC(=O)C1CCN(C(=O)c2cc3n(n2)C(C(F)(F)F)CC(c2ccco2)N3)CC1` (centres unmarked), for which the “hERG current change (%, negative = inhibition) at 10uM” value is recorded as 14.8%.

With `Cc1ccc(CN2CCC(CNC(=O)Nc3ccccc3F)CC2)cc1`, the “hERG current change (%, negative = inhibition) at 10uM” value was -69.7%.

Regarding `COc1ccc(CC(NC(C)=O)C(=O)NC2CCN(C(=O)Nc3ccccc3Cl)CC2)cc1OC` (centres unmarked), the “hERG current change (%, negative = inhibition) at 10uM” value is recorded as 12.7%.

`O=C1c2ccccc2C(=O)C1c1ccc(Cl)cc1`: the “hERG current change (%, negative = inhibition) at 10uM” value stood at 8.89%.

Consider `COc1cc(CNCCc2ccc3c(c2)OCO3)cc(OC)c1OC.O=C(O)C(=O)O`, for which the “hERG current change (%, negative = inhibition) at 10uM” value was found to be -14.2%.

On to `CCCc1ccc(-c2cc(C(=O)NC3=NCCS3)c3ccccc3n2)cc1`, for which the “hERG current change (%, negative = inhibition) at 10uM” value is given as -2.06%.

For `COC(=O)c1[nH]c(C)c(/C(O)=C2\C(=O)C(=O)N(CCN(C)C)C2c2cc(OC)ccc2OC)c1C` (centres unmarked), the “hERG current change (%, negative = inhibition) at 10uM” value is reported as 13.6%.

With `COc1ccc(OCc2cccc(C(=O)Nc3ccc(CN4CCCCC4)cc3)c2)cc1`, the “hERG current change (%, negative = inhibition) at 10uM” value is -72.8%.

As to `CS/C(=N\NC(N)=O)c1ccccc1`, the “hERG current change (%, negative = inhibition) at 10uM” value is reported as -8.24%.

As for `C=CCn1c(SCC(=O)NCCO)nc2sc(C)c(C)c2c1=O`, the “hERG current change (%, negative = inhibition) at 10uM” value is 11.6%.

With `CS(=O)(=O)N(CC(=O)N1CCCCC1)c1cccc(F)c1`, the “hERG current change (%, negative = inhibition) at 10uM” value is reported as 13%.

For the compound `O=C(/C=C/c1ccc(F)cc1)NCCCn1ccnc1`, the “hERG current change (%, negative = inhibition) at 10uM” value turned out to be -31.9%.

As for `O=C(CN1CCN(c2ncc(C(F)(F)F)cc2Cl)CC1)Nc1ccc2c(c1)OCO2`, the “hERG current change (%, negative = inhibition) at 10uM” value came to -37.7%.

Turning to `CC(Oc1ccccc1)C(=O)N1CCC2(CC1)Oc1ccc(Cl)cc1C(=O)C21CC(c2ccccc2)=NO1` (centres unmarked), the “hERG current change (%, negative = inhibition) at 10uM” value was 7.46%.

With `Cc1ccc(S(=O)(=O)N2CCOCC2)cc1NC(=O)CSc1ncccn1`, the “hERG current change (%, negative = inhibition) at 10uM” value was -4.68%.

The values are drawn from PMC4336329 (PLoS ONE, 2015).
